In PubChem BioAssay (EPA / NIEHS):
Active and inactive are the calls of the source. How the source made its calls: active means hit-call score of the fitted dose curve at least 0.9, where 1 is the maximum; inactive means score below 0.9.

Assays:
[1] = ATG_DR4_LXR_CIS: Attagene CIS-FACTORIAL HepG2 Assay for human Liver X Receptor (LXR), DR4 submotif (AID 2282929); settings: HepG2 Attagene DR4 cis-reporter, mRNA transcription; actives raise or lower the signal
Outline: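 Endogenous factor activity at a DR4 cis-element is read as reporter mRNA in transiently transfected HepG2 cells. Exposure lasts 24 h; transcripts are amplified, fluorescently labelled and sized by capillary electrophoresis, with DMSO as baseline.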

[2] = target: Aryl hydrocarbon receptor (Homo sapiens) (UniProt P35869); experiment: ATG_Ahr_CIS: Attagene CIS-FACTORIAL HepG2 Assay for human Aryl Hydrocarbon Receptor (Ahr) (AID 2282930); settings: HepG2 AhR cis-factorial reporter transcription; actives raise or lower the signal
Sequence of Aryl hydrocarbon receptor (Homo sapiens) (P35869 whole entry, looked up): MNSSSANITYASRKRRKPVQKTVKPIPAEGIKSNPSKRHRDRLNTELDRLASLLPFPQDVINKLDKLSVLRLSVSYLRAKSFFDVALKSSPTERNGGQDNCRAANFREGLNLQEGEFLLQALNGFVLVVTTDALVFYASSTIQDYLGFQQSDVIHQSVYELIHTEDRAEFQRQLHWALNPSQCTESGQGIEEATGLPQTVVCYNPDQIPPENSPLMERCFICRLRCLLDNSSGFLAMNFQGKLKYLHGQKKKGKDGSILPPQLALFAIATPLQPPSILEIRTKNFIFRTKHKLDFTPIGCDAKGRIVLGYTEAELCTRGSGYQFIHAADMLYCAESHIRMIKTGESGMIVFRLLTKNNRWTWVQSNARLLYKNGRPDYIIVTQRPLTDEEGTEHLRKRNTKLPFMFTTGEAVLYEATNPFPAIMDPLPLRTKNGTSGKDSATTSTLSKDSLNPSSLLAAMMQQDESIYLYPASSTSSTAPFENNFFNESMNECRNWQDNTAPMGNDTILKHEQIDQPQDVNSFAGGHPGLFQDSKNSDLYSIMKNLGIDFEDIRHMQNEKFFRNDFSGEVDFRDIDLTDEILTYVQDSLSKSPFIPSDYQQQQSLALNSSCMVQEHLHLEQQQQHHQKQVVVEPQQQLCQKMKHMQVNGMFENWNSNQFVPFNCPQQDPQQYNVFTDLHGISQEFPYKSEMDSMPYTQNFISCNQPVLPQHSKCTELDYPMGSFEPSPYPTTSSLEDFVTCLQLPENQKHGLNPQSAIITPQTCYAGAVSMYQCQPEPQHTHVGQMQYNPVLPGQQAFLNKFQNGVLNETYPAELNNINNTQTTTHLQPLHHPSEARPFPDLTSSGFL
Outline: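 Following 24 h of chemical dosing, transfected HepG2 liver cells with cis-driven reporter units were lysed for RNA; reporter mRNA was quantified via RT-PCR and capillary electrophoresis, and responses fitted bidirectionally from DMSO.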

[3] = ATG_AP_1_CIS: Attagene CIS-FACTORIAL HepG2 Assay for human Activator Protein 1 (AP-1) (AID 2282931); settings: HepG2 Attagene cis-factorial AP-1 reporter mRNA; actives raise or lower the signal
Outline: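 Fluorescence of labelled PCR fragments separated by capillary electrophoresis gives reporter mRNA levels. HepG2 with transfected cis-regulated reporter units, 24 h exposure; DMSO serves as baseline for bidirectional curve fits.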

[4] = ATG_AP_2_CIS: Attagene CIS-FACTORIAL HepG2 Assay for human Activator Protein 2 (AP-2) (AID 2282932); settings: HepG2 AP-2 cis-reporter, Attagene transcription factor profiling; actives raise or lower the signal
Outline: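 Cells (HepG2) transfected with promoter-driven reporter constructs, treated 24 h. Total RNA reverse-transcribed, reporter cDNA PCR-amplified, FAM-labelled by primer extension, digested, resolved by capillary electrophoresis. Activity fitted both directions versus DMSO.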

[5] = ATG_BRE_CIS: Attagene CIS-FACTORIAL HepG2 Assay for human Bone Morphogenetic Protein (BMP) Response Element (BRE) (AID 2282933); settings: HepG2 BMP response element reporter, Attagene transcription factor profiling; actives raise or lower the signal
Outline: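 HepG2 cells transiently transfected with multiplexed cis-element reporter units were dosed with chemical for 24 h. Reporter mRNA was measured by RT-PCR with fluorescent labelling, HpaI digestion and capillary electrophoresis; bidirectional fitting relative to DMSO.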

[6] = target: Transcription factor E2F1 (Homo sapiens) (UniProt Q01094); experiment: ATG_E2F_CIS: Attagene CIS-FACTORIAL HepG2 Assay for human E2F Transcription Factor 1 (AID 2282935); settings: HepG2 Attagene cis-reporter, E2F reporter RNA transcripts; actives raise or lower the signal
Sequence of Transcription factor E2F1 (Homo sapiens) (Q01094 whole entry, looked up): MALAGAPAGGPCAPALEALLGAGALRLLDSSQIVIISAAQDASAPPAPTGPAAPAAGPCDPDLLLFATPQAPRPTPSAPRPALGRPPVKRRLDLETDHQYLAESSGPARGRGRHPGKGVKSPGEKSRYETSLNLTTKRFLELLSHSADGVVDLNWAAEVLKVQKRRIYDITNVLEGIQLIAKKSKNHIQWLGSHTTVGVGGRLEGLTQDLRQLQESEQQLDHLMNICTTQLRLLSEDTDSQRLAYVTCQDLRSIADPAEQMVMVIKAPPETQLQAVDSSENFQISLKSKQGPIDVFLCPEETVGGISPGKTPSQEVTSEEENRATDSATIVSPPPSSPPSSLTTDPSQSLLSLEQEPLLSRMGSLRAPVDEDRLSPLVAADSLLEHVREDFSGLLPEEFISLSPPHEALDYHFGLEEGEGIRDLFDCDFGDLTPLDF
Outline: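 First, HepG2 cells were transfected with reporter transcription units. Next, they were dosed for 24 h. Then RNA was isolated, converted to cDNA, PCR-amplified, FAM-labeled, HpaI-digested and analyzed by capillary electrophoresis.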

[7] = ATG_E_Box_CIS: Attagene CIS-FACTORIAL HepG2 Assay for human Enhancer Box (E-box) (AID 2282936); settings: HepG2 E-box cis-reporter transcription, actives raise or lower the signal
Outline: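 Endogenous transcription factor activity was sensed in human HepG2 liver cells through transfected cis-promoter reporter units. After 24 h of dosing, total RNA was reverse-transcribed and reporter cDNA resolved by capillary electrophoresis.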

[8] = ATG_M_61_CIS: Attagene CIS-FACTORIAL HepG2 Assay for M61 Transcription Factor (Internal Marker) (AID 2282937); settings: HepG2 Attagene CIS-FACTORIAL M61 internal marker reporter; actives raise or lower the signal
Outline: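 This endpoint serves as an internal background control within a multiplexed HepG2 cis-reporter panel. Cells are exposed for 24 h; reporter mRNA is amplified, fluorescently labelled and sized by capillary electrophoresis, with DMSO as negative control.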

[9] = ATG_EGR_CIS: Attagene CIS-FACTORIAL HepG2 Assay for human Early Growth Response 1 (EGR1) (AID 2282938); settings: HepG2 Attagene CIS-FACTORIAL EGR reporter mRNA; actives raise or lower the signal
Outline: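 HepG2, transient MRTU transfection (cis promoters), 24 h compound. RNA → RT (oligo-dT) → PCR → 6-FAM labelling → HpaI cut → CE fluorescence. Bidirectional fit, DMSO baseline.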

[10] = ATG_M_19_CIS: Attagene CIS-FACTORIAL HepG2 Assay for M19 Transcription Factor (Internal Marker) (AID 2282939); settings: HepG2 Attagene CIS-FACTORIAL M19 internal marker reporter; actives raise or lower the signal
Outline: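 HepG2 cells transiently transfected with cis-regulated multiple reporter transcription units were dosed for 24 h; reporter mRNA was quantified by RT-PCR, 6-FAM primer-extension labelling, HpaI digestion and capillary electrophoresis, with bidirectional fitting against DMSO baseline.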

[11] = ATG_ERE_CIS: Attagene CIS-FACTORIAL HepG2 Assay for Estrogen Response Element (ERE) (AID 2282940); settings: HepG2 ERE cis-reporter, Attagene RNA transcript; actives raise or lower the signal
Outline: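 HepG2 cells transiently transfected with cis-promoter-driven multiplexed reporter transcription units report endogenous TF activity. After 24 h compound exposure, reporter mRNA is quantified by RT-PCR with capillary electrophoresis fluorescence; bidirectional fitting versus DMSO baseline.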

[12] = target: Hepatocyte nuclear factor 3-beta (Homo sapiens) (UniProt Q9Y261); experiment: ATG_FoxA2_CIS: Attagene CIS-FACTORIAL HepG2 Assay for human Forkhead box A2 (FOXA2) (AID 2282942); settings: HepG2 cis-reporter transcription factor activity, 24 h; actives raise or lower the signal
Sequence of Hepatocyte nuclear factor 3-beta (Homo sapiens) (Q9Y261 whole entry, looked up): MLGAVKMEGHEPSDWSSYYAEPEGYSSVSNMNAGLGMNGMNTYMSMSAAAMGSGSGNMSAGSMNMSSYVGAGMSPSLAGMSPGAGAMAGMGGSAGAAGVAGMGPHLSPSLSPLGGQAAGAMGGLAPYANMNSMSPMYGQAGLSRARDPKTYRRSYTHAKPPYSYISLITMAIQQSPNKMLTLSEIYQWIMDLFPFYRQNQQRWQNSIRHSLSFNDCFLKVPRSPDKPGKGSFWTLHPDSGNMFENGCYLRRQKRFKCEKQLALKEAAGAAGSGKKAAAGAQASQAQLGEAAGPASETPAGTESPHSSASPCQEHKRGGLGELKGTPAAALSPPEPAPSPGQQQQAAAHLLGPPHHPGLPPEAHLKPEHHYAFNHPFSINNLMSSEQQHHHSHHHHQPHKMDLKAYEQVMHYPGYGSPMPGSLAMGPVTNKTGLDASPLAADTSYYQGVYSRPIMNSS
Outline: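 Cells: HepG2, transient multiplex reporter transfection. Exposure 24 h. Detection: reporter-specific RT-PCR, fluorescent labelling, restriction digest, capillary electrophoresis. Analysis: bidirectional curve fit, DMSO as negative control.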

[13] = ATG_FoxO_CIS: Attagene CIS-FACTORIAL HepG2 Assay for human Forkhead box O (FoxO) (AID 2282943); settings: HepG2 Attagene cis-reporter, FoxO element, mRNA; actives raise or lower the signal
Outline: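 24 h chemical exposure, HepG2 with transient cis-MRTU transfection. RNA extraction, oligo(dT) RT, reporter-specific PCR, primer-extension labelling, HpaI digestion, CE fragment analysis; bidirectional fit, DMSO baseline.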

[14] = ATG_GATA_CIS: Attagene CIS-FACTORIAL HepG2 Assay for human GATA Binding Protein (AID 2282944); settings: HepG2 GATA cis-element reporter, Attagene multiplex mRNA; actives raise or lower the signal
Outline: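 HepG2 cells transiently transfected with multiplexed cis-element reporter units reflecting endogenous transcription factor activity; reporter mRNA measured after 24 h dosing by RT-PCR, 6-FAM labeling, HpaI digestion and capillary electrophoresis. Bidirectional fitting versus DMSO baseline.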

[15] = ATG_GLI_CIS: Attagene CIS-FACTORIAL HepG2 Assay for human Zinc Finger Protein GLI1 (AID 2282945); settings: HepG2, Attagene cis-factorial reporter mRNA, GLI element; actives raise or lower the signal
Outline: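 HepG2 cells transiently transfected with cis-promoter multiplexed reporter units report endogenous transcription factor activity. After 24 h chemical exposure, reporter mRNA was quantified by RT-PCR, 6-FAM labelling, HpaI digestion and capillary electrophoresis, with bidirectional fitting against DMSO.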

[16] = target: Bile acid receptor (Homo sapiens) (UniProt Q96RI1); experiment: ATG_IR1_CIS: Attagene CIS-FACTORIAL HepG2 Assay for human Nuclear Receptor Subfamily 1 Group H Member 4 (NR1H4), IR1 submotif (AID 2282946); settings: IR1 reporter transcription, actives raise or lower the signal
Sequence of Bile acid receptor (Homo sapiens) (Q96RI1 whole entry, looked up): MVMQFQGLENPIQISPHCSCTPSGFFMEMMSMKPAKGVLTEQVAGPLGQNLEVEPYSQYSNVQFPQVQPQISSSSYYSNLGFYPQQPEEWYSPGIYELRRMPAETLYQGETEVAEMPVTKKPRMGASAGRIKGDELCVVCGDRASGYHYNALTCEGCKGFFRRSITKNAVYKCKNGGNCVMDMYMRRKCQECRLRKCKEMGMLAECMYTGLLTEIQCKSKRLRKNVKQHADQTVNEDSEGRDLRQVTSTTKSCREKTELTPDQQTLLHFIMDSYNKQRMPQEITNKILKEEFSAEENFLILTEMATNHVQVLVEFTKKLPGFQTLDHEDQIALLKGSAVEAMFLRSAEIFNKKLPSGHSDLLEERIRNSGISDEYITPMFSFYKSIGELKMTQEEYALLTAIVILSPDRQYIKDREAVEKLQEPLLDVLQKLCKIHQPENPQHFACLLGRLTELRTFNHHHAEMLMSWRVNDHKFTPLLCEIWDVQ
Outline: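 Readout: reporter transcript levels by RT-PCR with fluorescent capillary electrophoresis, from HepG2 cells transiently transfected with multiplexed cis-regulated reporters and dosed 24 h. Gain- or loss-of-signal fitted versus DMSO negative control.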

[17] = ATG_GRE_CIS: Attagene CIS-FACTORIAL HepG2 Assay for human Glucocorticoid Response Elements (GRE) (AID 2282947); settings: HepG2 GRE cis-reporter, Attagene multiplex mRNA; actives raise or lower the signal
Outline: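 Cells (HepG2) bearing transfected cis-promoter reporter transcription units were treated with chemical for 24 hours. Reporter mRNA was measured via RT-PCR with capillary electrophoresis, and activity was fitted in both directions relative to DMSO.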

[18] = ATG_ISRE_CIS: Attagene CIS-FACTORIAL HepG2 Assay for human Interferon Regulatory Factor 1 (IRF1) binding to an Interferon-Stimulated Response Element (ISRE) (AID 2282948); settings: HepG2 ISRE cis-reporter (Attagene), mRNA transcription readout; actives raise or lower the signal
Outline: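 Uses HepG2 liver cells transfected with cis-regulated reporters and measures mRNA 24 h post-dosing through RT-PCR, primer-extension labelling and capillary electrophoresis, with DMSO as negative control.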

[19] = ATG_Ets_CIS: Attagene CIS-FACTORIAL HepG2 Assay for human Erythroblast Transformation Specific (ETS) (AID 2282941); settings: HepG2 ETS cis-reporter transcription, actives raise or lower the signal
Outline: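 Bidirectional fit versus DMSO of reporter mRNA signal, detected by RT-PCR and capillary electrophoresis in HepG2 cells transiently transfected with cis-element reporters and dosed 24 h.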

Measured: outcome

C[N+](C)(C)Cc1ccccc1
not listed: [19]
inactive: all other assays above

O=c1[nH]c(=O)n(Cl)c(=O)n1Cl
not listed: [10] | [11] | [16]
inactive: all other assays above

CC(C)C(C)(N)C#N (stereo not drawn)
not listed: [9] | [11]
inactive: all other assays above

CC1(C)[C@H](C(=O)O[C@H](C#N)c2cccc(Oc3ccccc3)c2)[C@@H]1/C=C(\Cl)C(F)(F)F
not listed: [10] | [11]
inactive: all other assays above
